In PubChem BioAssay AID504727 (Broad Institute, 2011):
Unmarked numbers belong to inactive results. Active and inactive are the calls of the source.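 Rule for the calls: active = fitted half-maximal concentration AC50 at or below ten times the highest valid tested dose, with signal falling as DNA is displaced (actives reach about 34 µM in these data); inconclusive = flat fit at moderate signal loss, or poor fit quality; inactive = the rest, including signal rising instead of falling.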

Test: acridine orange-DNA binding displacement – biochemical, fluorescence polarization, cherry-picked samples, set 2, artefact control for KSHV LANA DNA-binding inhibitor project, dose response (AID 504727);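 for activity change, negative = DNA displacement: 0% = median of neutral control wells and -100% = mitoxantrone positive control wells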
Details: series mostly up to 35 µM; activity change, negative = DNA displacement: at the top concentration

Row | SMILES | activity change, negative = DNA displacement | AC50
1 | CSc1ccc(/C=N/Nc2cccc(C(=O)O)c2)cc1 | 4.22% | –
2 | Brc1c(CSc2nncc3ccccc23)nc2ccccn12 | 1.8% | –
3 | Cc1nn(Cc2c(F)c(F)c(F)c(F)c2F)c(C)c1NC(=O)c1ccnn1C | -16.1% | –
4 | Cn1c(=O)c(N)c2c3c(c(Br)ccc31)C(=O)c1ccccc1-2 | – | 2990 nM (active)
5 | Oc1ccc2nnc3c(Br)cnn3c2c1 | – | 8340 nM (active)
6 | O=c1cc2c(=O)oc3cc(O)c(O)oc3c2c(O)c1O | 8.73% | –
7 | O=C(c1coc(=O)c(Br)c1)N1CCCc2ccccc21 | 0.291% | –
8 | CCOC(=O)C1Nc2ccccc2C2C(O)C(O)CC12 (stereo not drawn) | 3.73% | –
9 | CCOC(=O)C1C2C=CC3(CN(c4cccc(Cl)c4)C(=O)C13)O2 (stereo not drawn) | 1.09% | –
10 | Cc1ccc(CSc2ncnc3onc(C)c23)cc1 | 2.23% | –
11 | COc1ccc(/C=N/NC(=O)c2ccc3nc[nH]c3c2)c(OC)c1 | -8.43% | –
12 | CCc1nnc(NC(=O)c2cccc(S(=O)(=O)N(C)c3ccccc3)c2)s1 | -0.138% | –
13 | Cc1cc(C)n(CC(=O)NNC(=O)CC(C)c2ccccc2)n1 (stereo not drawn) | 2.41% | –
14 | COc1cccc(/C=N/NC(=O)C(=O)NCc2cccnc2)c1O | 2.98% | –
15 | O=C(O)Cc1c[nH]c2cccc(O)c12 | 1.91% | –
16 | N=c1ccn(Cc2ccc(Cl)cc2)cc1 | 5.76% | –
17 | O=C1NC(=S)S/C1=C\C=C\c1ccc([N+](=O)[O-])o1 | 6.23% | –
18 | O=C(O)c1ccccc1NC(=O)c1cc(-c2ccccc2)nc2ccccc12 | 1.7% | –
19 | NNC(=O)CC1=NNC(=O)C1 | 2.31% | –

Row | SMILES | activity change, negative = DNA displacement | AC50
20 | Fc1ccc(-c2cc(C(F)(F)F)nc(-n3cc(Cl)cn3)n2)cc1 | 5.26% | –
21 | CN(C)/C=N/c1nc2nccc(-c3ccc(Cl)cc3)n2n1 | -2.19% | –
22 | CCOc1ccc(/C=C2\CCCc3c2nc2ccccc2c3C(=O)O)cc1OC | – | 1730 nM (active)
23 | O=C1C(=Cc2ccco2)CCC1=Cc1ccco1 | 2.6% | –
24 | CCN(CC)C(=O)C1c2ccccc2Oc2ccccc21 | -1.95% | –
25 | NS(=O)(=O)c1cc(C(=O)NC2CCSc3ccccc32)ccc1Cl (stereo not drawn) | 1.38% | –
26 | CCC1(c2ccccc2)NC(=O)N(CC(=O)Nc2ccc(OC)nc2)C1=O (stereo not drawn) | – | 7640 nM (active)
27 | Cc1ccccc1NC(=O)CN1C(=O)N/C(=C\c2cccn2-c2cccc(C(=O)O)c2)C1=O | 3.04% | –
28 | CCN(CC)S(=O)(=O)N1CCN(S(=O)(=O)N2CCOCC2)CC1 | 3.98% | –
29 | COc1ccc(CC(=O)O/N=C(\N)c2ccc(OC)cc2)cc1 | 2.52% | –
30 | COc1ccc(C)cc1NC(=O)C(OC(=O)c1cnccn1)c1ccccc1 (stereo not drawn) | 0.816% | –
31 | CCC(Sc1ncccc1C(=O)O)C(=O)N1CCCC1 (stereo not drawn) | 6.54% | –
32 | Nc1ccccc1C(=O)N1O[C@@H]2C=C[C@H]1CC2 | -1.77% | –
33 | Cn1c(=O)c(NCCc2ccccc2)c2c3c(cccc31)C(=O)c1ccccc1-2 | – | 1140 nM (active)
34 | Nc1ccc2c(O)cc(S(=O)(=O)O)cc2c1 | 0% | –
35 | Cc1cccc(N(Cc2ccccc2)C(=O)C2CCN(C(=O)c3ccccc3C)CC2)c1 | 1.55% | –
36 | COc1cccc2c1C(=O)c1c(O)c3c(c(O)c1C2=O)C[C@@](O)(C(=O)CO)C[C@@H]3O[C@H]1C[C@H](N)[C@H](O)[C@H](C)O1 | – | 2400 nM (active)
37 | O=C1c2ccccc2-c2onc3ccc(NCc4ccco4)c1c23 | – | 3820 nM (active)
38 | Cc1ccc(C(=O)O)cc1N1C(=O)c2cccc3c([N+](=O)[O-])ccc(c23)C1=O | -4.44% | –
